# Assay outcomes as filed in PubChem BioAssay.
# Sampled rows, rich in hits. Any-hit rate of the full collection: about 15%.
# TDP1 cell noCPT = qHTS for Inhibitors of human tyrosyl-DNA phosphodiesterase 1 (TDP1): qHTS in cells in absence of CPT; DT40 Tdp1-/- hTDP1 cells, no CPT, ATP luminescence, 48 h; Potency, µM (doses to about 46.2 µM), for inactives: at the highest dose activity change, negative = growth inhibition, usual class: inhibitors; hit rate 15% among 420,000; further: nearly all actives have a fitted effect of over 55% in size
#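 A cellular qHTS used chicken DT40 cells lacking endogenous Tdp1 but carrying stably transfected human TDP1. Compounds were applied without camptothecin, and cell growth kinetics were judged by ATP-dependent luminescence after ≥48 hr.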
# TDP1 cell CPT = DT40-hTDP1 cell growth loss with CPT | chicken DT40 Tdp1-/-;hTDP1 cells + 20 nM CPT, ATP luminescence, 48 h | Potency, µM (doses to about 46.2 µM), inactives show at the top dose activity change, negative = growth inhibition, usual class: inhibitors | hit rate 12% among 420,000 | AID 686979; further: nearly all actives have a fitted effect of over 55% in size
#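 Chicken DT40 Tdp1-/- cells complemented with human TDP1, 400 cells/well, exposed to compounds plus 20 nM camptothecin for at least 48 h at 37 C; viability read as ATP content by CellTiter-Glo luminescence.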
# ALOX12 inh = blocks human arachidonate 12S-lipoxygenase; hit rate 1.1% among 580,000; Potency, µM (highest dose often 108 µM), without a hit: top-dose activity change, negative = inhibition, usual class: inhibitors; purified 12hLO, xylenol orange hydroperoxide absorbance
#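 Purified human 12hLO (150 nM final) in 25 mM Hepes, 0.01% Triton X-100, pH 7.0 was preincubated 15 min at room temperature with compound. Then 40 uM arachidonic acid was added, 30 min. Hydroperoxide was read by Fe-XO absorbance ratio 573/405 nm.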
# ELG1 DNA repair = ELG1-dependent DNA repair inhibition. HEK293T ELG1-luciferase reporter, luminescence, 16 h; DNA damage induced by 5-fluorouridine. Potency, µM (top dose mostly 46.1 µM), inactives show at the highest dose activity change, negative = inhibition, most hits filed as inhibitors. hit rate 2.3% among 330,000; further: nearly all actives have a fitted effect of over 55% in size
#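 Step one: seed 2,000 cells per well. Step two: pin-transfer compound or DMSO alongside 5-fluorouridine. Step three: incubate 16 hr, 37 °C, 5% CO2. Step four: add ONE-Glo, wait 30 min, read luminescence.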
# RORgamma inh = ROR gamma (mouse) transcription inhibition. Drosophila S2 Gal4-RORgamma UAS-luciferase reporter, 20 h. Potency, µM (top dose mostly 53.6 µM), without a hit: at the top dose activity change, negative = inhibition, hits mostly inhibitors. hit rate 5.4% among 310,000; further: nearly all actives have a fitted effect of over 60% in size
# Target sequence (P51450 whole entry, looked up, the tested form may be a part): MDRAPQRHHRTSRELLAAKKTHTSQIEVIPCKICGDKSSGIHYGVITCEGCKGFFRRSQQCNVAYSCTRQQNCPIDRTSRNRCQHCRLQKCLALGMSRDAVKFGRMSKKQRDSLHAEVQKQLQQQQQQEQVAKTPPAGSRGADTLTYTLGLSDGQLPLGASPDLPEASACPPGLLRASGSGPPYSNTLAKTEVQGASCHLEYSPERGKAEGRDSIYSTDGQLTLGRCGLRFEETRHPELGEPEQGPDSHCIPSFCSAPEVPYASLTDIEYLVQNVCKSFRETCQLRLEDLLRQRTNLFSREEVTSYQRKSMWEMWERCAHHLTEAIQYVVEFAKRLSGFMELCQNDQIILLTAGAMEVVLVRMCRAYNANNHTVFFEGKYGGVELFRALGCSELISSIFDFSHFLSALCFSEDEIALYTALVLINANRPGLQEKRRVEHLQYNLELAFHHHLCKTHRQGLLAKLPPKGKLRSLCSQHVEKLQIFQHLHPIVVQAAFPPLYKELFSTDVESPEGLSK
#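 Read-out: Photinus luciferase luminescence; inhibitors lower reporter signal. Insect Schneider cells with Gal4-ROR gamma fusion under metallothionein promoter, UAS reporter; 700 uM final copper sulfate induction, 20 hr, ambient temperature.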
# Gal4-VP16 FLuc = Gal4-VP16 reporter inhibition counter-screen. AID 2546. hit rate 3.5% among 310,000. Potency, µM (titrated, usually from 53.6 µM), for the others: at the top dose activity, negative = inhibition, hits mostly inhibitors. Drosophila S2 Gal4-VP16 UAS-luciferase, luminescence, 20 h;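 further: Gal4-VP16 expression switched on by copper sulfate through the metallothionein promoter; nearly all actives have a fitted effect of over 50% in size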
# The depositor's hits bear a star; ? = inconclusive; . = no result given; ! = not active in a repeat; [ ] = remark or other dose. The call rests on the fitted dose curve; in most records, active means well fitted curve in the direction sought with a large enough effect; inconclusive means small, poorly fitted or top-dose-only effect, or another doubt; inactive means no such curve, though single readings can be large; an effect the other way counts as inactive or inconclusive. On the % scale 0 is the no-effect control and ±100 the full control effect; potency means the concentration at half of the fitted maximal effect.
SMILES,TDP1 cell noCPT,TDP1 cell CPT,ALOX12 inh,ELG1 DNA repair,RORgamma inh,Gal4-VP16 FLuc
O=C(NC1CC1)c1ccc2nnc(C3CC3)n2c1,.,.,-1%[12.5 µM],.,.,.
CCN(Cc1ccccc1)S(=O)(=O)c1cc(C(=O)Nc2cc(Cl)cc(Cl)c2)ccc1F,6.5µM*,6.5µM*,-29%,.,.,.
O=C([C@@H]1C[C@H](Oc2cccnc2)CN1C(=O)c1cnccn1)N1CCCC1,.,.,32%,.,.,.
CCCCN(CC)C(=O)c1cccc2c(C)c(C)[nH]c12,.,.,-13%,.,.,.
O=c1cc(-c2ccccc2)n(S(=O)(=O)c2ccccc2)o1,-11%,-1%,10µM*,29%,0%,0%
Cc1cc(C)nc(SCCC(=O)Nc2ccc(F)cc2)n1,12%,-22%,4%,-7%,-22%,2%
O=C(Nc1ccc(OCc2ccccc2Cl)cc1)c1ccc(C(F)(F)F)cc1,.,.,-12%,.,.,.
CC(C)CCN(CC(=O)NCc1ccc(F)cc1)S(=O)(=O)c1ccccc1F,?,23µM*,8%,-14%,13%,-5%
CCOc1ccc(C2NC(=O)N(CC(=O)N3CCC(C)CC3)C3=C2C(=O)OC3)cc1 (configuration not stated),.,.,28%,.,.,.
CC(C)(C)NC(=O)COc1ccc2oc3c(c2c1)CCCC3,?,-15%,-10%,0%,-2%,15%
O=C(Nc1nc2ccccc2[nH]1)c1ccc(Cl)c([N+](=O)[O-])c1,?,?,0%,?,2.8µM*,?
COc1ccccc1Sc1nc(-c2ccccn2)ncc1OC,2.9µM*,10µM*,?,23µM*,7.9µM*,?
COc1ccc(NC(=O)CC2C(=O)N(c3ccccc3)C(=O)N2CCC2=CCCCC2)cc1 (configuration not stated),?,?,5%,.,.,.
N#CC(C#N)=C1C=CC=CN1/C(=C\c1ccco1)C(=O)c1ccc(Cl)cc1,0.92µM*,0.58µM*,?,?,5µM*,1.1µM*
CCN(CC)CCn1c(N)nc2ccccc21,-1%,3%,-2%,-4%,-4%,10%
COC(=O)c1cc(NC(=O)c2c(-c3c(Cl)cccc3Cl)noc2C)ccc1N1CCOCC1,-23%,-24%,5%,-8%,3%,7%
Cc1c(Cl)ccc2c(C(O)CBr)cc(-c3ccccc3)nc12 (configuration not stated),16µM*,?,?,.,.,.
COc1cc(C(=O)OCC#N)ccc1OCc1c(C)noc1C,23µM*,?,14%,?,-24%,-7%
COc1ccc(CNC(=O)Cc2csc(NC(=O)Nc3ccccc3OC)n2)cc1,15µM*,?,0%,?,.,.
O=C(/C=C/Nc1cccc(O)c1)c1ccccc1,-11%,-21%,?,?,5µM*,6.3µM*
CNC(=O)N1CCCC(c2nc(CCOCC3CCCC3)no2)C1 (configuration not stated),.,.,66%,.,.,.
Cc1cc([N+](=O)[O-])nn1CC(=O)N1N=C(C(F)F)CC1(O)C(F)F (configuration not stated),-18%,3%,-4%,8%,-3%,-18%
COc1cc(C2C(C#N)=C(N)N(c3cccnc3)C3=C2C(=O)CC(C)(C)C3)ccc1O (configuration not stated),3%,-7%,4%,-1%,-3%,8%
COc1ccc(NC(=O)c2n[nH]c(=O)c3ccccc23)cc1S(=O)(=O)N1CCCCC1,?,?,-19%,23µM*,33%,-22%
Cc1cc(-c2ccc(S(=O)(=O)Nc3ccccc3C)cc2)on1,4.6µM*,5.2µM*,?,.,.,.
SMILES,TDP1 cell noCPT,TDP1 cell CPT,ALOX12 inh,ELG1 DNA repair,RORgamma inh,Gal4-VP16 FLuc
Cc1nc2ccccn2c1C(=O)N/N=C/c1cc(C)n(-c2ccc(Br)cc2)c1C,21µM*,18µM*,-6%,?,11µM*,?
Nc1nc(SCc2ccccc2)c2ncn(C3CCCCC3)c2n1,29µM*,?,-19%,.,.,.
CC(=O)NC1CC2(CCN(C(=O)CCC(=O)OC(C)(C)C)CC2)Oc2ccccc21 (configuration not stated),.,.,13%[6.33 µM],.,.,.
O=C(COc1ccc(Cl)cc1Br)N1CCC(c2ccccc2)=N1,.,.,-58%,.,.,.
CC(=O)c1ccc(NC(=O)Cn2ncc3c4ccccc4n(Cc4ccccc4)c3c2=O)cc1,-16%,4%,-11%,.,.,.
CC(C)CCN(C)Cc1cccn1C,.,.,21%[176 µM],.,.,.
C=CCOc1cccc(NC(=O)c2cccc(OCC)c2)c1,.,.,-26%,.,.,.
COc1ccc(C(=O)NC(c2ccc(OC)c(OC)c2)c2cc(Cl)c3cccnc3c2O)cc1 (configuration not stated),5.6µM*,5µM*,.,.,.,.
S=c1[nH]nc(-c2ccc(Br)cc2)n1Cc1ccco1,?,-2%,?,11%,1.4µM*,2.5µM*
O=C(CC1SC(=Nc2ccc(OC(F)F)cc2)N(CCN2CCOCC2)C1=O)Nc1ccc(F)cc1F (configuration not stated),?,?,-11%,?,?,-11%
CCOC(=O)c1cc(S(=O)(=O)Nc2ccc(OCc3ccccc3)cc2)[nH]n1,.,.,8.9µM*,.,.,.
C=C(C)CSc1nc2sc3c(c2c(=O)n1-c1ccccc1)CCN(C)C3,29µM*,?,?,-2%,-1%,6%
CCOc1nccn2c(-c3ccc(CNC(=O)c4ccnn4C)cc3)cnc12,.,.,-22%[176 µM],.,.,.
CCC(C)NC(=O)c1cc(Sc2cccc(Cl)c2)nc2ccccc12 (configuration not stated),15µM*,16µM*,-16%,.,.,.
CCOc1ccc2c(c1)C(NC(C)=O)C(=O)N2CCN1CCOCC1 (configuration not stated),15µM*,?,0%,6%,-8%,-1%
CCOc1ccccc1N1CC(C(=O)NCCC2=CCCCC2)CC1=O (configuration not stated),-29%,?,-16%,.,.,.
COc1cccc(NC(=O)N[C@H]2[C@H](O)[C@@H](N3CCN(c4ccccc4)CC3)[C@@H]3OC[C@H]2O3)c1,.,.,-12%,.,.,.
Cc1cccc2sc(N(CCCN(C)C)C(=O)c3sc4ccccc4c3Cl)nc12,23µM*,16µM*,-27%,-7%,-41%,?
CC1CCCCC1NC(=O)c1cc2c(=O)n3ccccc3nc2n1C (configuration not stated),16µM*,23µM*,18%,?,?,-8%
O=C(COc1ccccc1)Nc1ccc(S(=O)(=O)N(Cc2ccccc2)c2ccccc2)cc1,15µM*,?,-15%,.,.,.
